Data: PubChem BioAssay AID493203 (National Center for Advancing Translational Sciences (NCATS), 2011)
Inconclusive results are not listed. Activity calls are given as the source filed them. Calls come from the whole dose curve; as a rule, active = well fitted activation curve with a large enough effect; inconclusive = small, poorly fitted or top-dose-only effect; inactive = flat fitted curve, though single readings scatter.

experiment: qHTS Assay for NPC1 Promoter Activators: Initial hit validation from the primary screen; conditions: Huh7 NPC1 promoter-luciferase reporter, luminescence, 24 h; series mostly up to 46.1 µM; activity, positive = activation: at the top concentration;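 for activity, positive = activation: reporter driven by the mutant form of the NPC1 promoter; % of control where 0% means no effect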
Procedure, shortened: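 Huh7 cells stably carrying NPC1 promoter-luciferase, 1500 cells per well in OP-MEM I with 10% FBS; compounds added after 2 hours and incubated 24 hours at 37C. Luminescence read 10 minutes after Amplite luciferase reagent.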
Potency is the fitted concentration of half-maximal effect.

SMILES | activity, positive = activation | Potency
COc1ccc2oc(=O)c(C(=O)NC(C)c3ccccc3)cc2c1 (centres undefined) | 7.72% (inactive) | 
COc1ccc(-n2c(N)c(C(=O)NCc3ccco3)sc2=S)cc1 | -0.661% (inactive) | 
Cc1c(C(O)CN2CCN(Cc3ccc4c(c3)OCO4)CC2)c2ccccc2n1C (centres undefined) | -7.59% (inactive) | 
CCCCCCC(=O)Nc1ccc(C(=O)N/N=C/c2cccnc2)cc1 | 5.33% (inactive) | 
COc1cccc(CNC(=O)CN(c2cc(C)cc(C)c2)S(=O)(=O)c2c(C)noc2C)c1 | -4.87% (inactive) | 
COC(=O)c1ccc(NC(=O)c2ccc3nc(C)sc3c2)cc1 |  | 888 nM (active)
COC(=O)c1ccccc1NC(=O)c1ccc(-c2ccc(Br)cc2)o1 | -2.77% (inactive) | 
COc1cccc(C(C(=O)NC2CCCC2)N(CCC(C)C)C(=O)CCC(=O)Nc2cc(C)on2)c1 (centres undefined) | -13.5% (inactive) | 
C=CCn1c(C)nnc1SCC(=O)Nc1nccs1 | 8.91% (inactive) | 
O=C(CCCC(=O)N(CC(=O)NC1CCCCC1)c1cccc(F)c1)Nc1ccccn1 | 5.64% (inactive) | 
CCOc1ccc(CNC(=O)C2CCCN(S(C)(=O)=O)C2)cc1OC (centres undefined) | 8.81% (inactive) | 
CCCC(C)NC(=O)c1ccc(OCc2ccc(Cl)cc2)c(OC)c1 (centres undefined) | 5.79% (inactive) | 
COc1ccccc1CNC(=O)COc1ccc(C)cc1 | -3.78% (inactive) | 
O=C(Nc1ccc(-c2nc3cccnc3s2)cc1)c1ccc(Cl)nc1 |  | 1250 nM (active)
COCCNC(=O)CN1C(=O)NC(c2ccccc2)(c2ccccc2)C1=O | 1.47% (inactive) | 
Cc1ccc(N(O)C(=O)NCCCCNC(=O)N(O)c2ccc(C)cc2)cc1 |  | 25000 nM (active)
O=C(CN1C(=O)COc2ccc(Cl)cc21)NCC1CCCO1 (centres undefined) | -1.19% (inactive) | 

SMILES | activity, positive = activation | Potency
Cc1ccc(C(=O)NC2CCN(CC(=O)Nc3c(C)cc(C)cc3C)CC2)cc1 | -6.42% (inactive) | 
COc1ccc(-c2csc(Nc3ncccn3)n2)cc1C |  | 250 nM (active)
CCN(CC(=O)N(CC(C)C)c1c(N)n(CC(C)C)c(=O)[nH]c1=O)Cc1nc2ccccc2c(=O)[nH]1 | -0.302% (inactive) | 
NC(=O)C(=O)NN=C1C2CC3CC(C2)CC1C3 | 1.62% (inactive) | 
O=C(N/N=C/c1ccc(-c2ccc(Br)cc2)o1)c1ccc2c(c1)OCO2 | 14.3% (inactive) | 
CC1CN(C(=O)c2ccncc2)CC(C)O1 (centres undefined) | -2.47% (inactive) | 
CC(C)C1(CCNC(=O)c2cccs2)CCOC(C)(C)C1 (centres undefined) | 0.277% (inactive) | 
N#C/C(=C\c1ccc[nH]1)C(=O)Nc1ccccc1Cl |  | 3970 nM (active)
NCCOc1ccccc1-c1ccccc1 | 0.267% (inactive) | 
CCN(C(=O)COC(=O)c1ccc(C=O)cc1)c1c(N)n(Cc2ccccc2)c(=O)[nH]c1=O | -1.43% (inactive) | 
Cc1nc(SCC(=O)NC(=O)NC(C)(C)C)nc(C)c1C | 1.65% (inactive) | 
O=C(O)CSc1nnc(-c2ccncc2)n1CCc1ccccc1 | 6.07% (inactive) | 
CC(C)(C)C(=O)N/C(N)=N/c1nc2ccccc2o1 |  | 499 nM (active)
COCCn1c(SCc2ccc(C(=O)OC)o2)nc2cc(Cl)ccc2c1=O | -11% (inactive) | 
COc1ccc(C(c2nnnn2CCc2ccccc2)N2CCN(C3CCCC3)CC2)cc1 (centres undefined) | 3.38% (inactive) | 
Cc1cccc(NC(=O)CSc2nc3ccccc3o2)c1 | 13.4% (inactive) | 
O=S(=O)(c1cccs1)N1CCN(c2ncccn2)CC1 | -1.21% (inactive) | 
